KDM5B inh: Primary screen for KDM5B Histone Demethylases FDH-coupled qHTS. hit rate 2.6% among 220,000. Lysine-specific demethylase 5B (Homo sapiens), Q9UGL1. Potency, µM (titrated, usually from 57.7 µM), hits mostly inhibitors. KDM5B demethylase, FDH-coupled NADH fluorescence (FDH is formaldehyde dehydrogenase); active = well fitted inhibition curve with a large enough effect; also: 0% is about no effect; nearly all actives have a fitted effect of over 70% in size
Target sequence (Q9UGL1 whole entry, looked up): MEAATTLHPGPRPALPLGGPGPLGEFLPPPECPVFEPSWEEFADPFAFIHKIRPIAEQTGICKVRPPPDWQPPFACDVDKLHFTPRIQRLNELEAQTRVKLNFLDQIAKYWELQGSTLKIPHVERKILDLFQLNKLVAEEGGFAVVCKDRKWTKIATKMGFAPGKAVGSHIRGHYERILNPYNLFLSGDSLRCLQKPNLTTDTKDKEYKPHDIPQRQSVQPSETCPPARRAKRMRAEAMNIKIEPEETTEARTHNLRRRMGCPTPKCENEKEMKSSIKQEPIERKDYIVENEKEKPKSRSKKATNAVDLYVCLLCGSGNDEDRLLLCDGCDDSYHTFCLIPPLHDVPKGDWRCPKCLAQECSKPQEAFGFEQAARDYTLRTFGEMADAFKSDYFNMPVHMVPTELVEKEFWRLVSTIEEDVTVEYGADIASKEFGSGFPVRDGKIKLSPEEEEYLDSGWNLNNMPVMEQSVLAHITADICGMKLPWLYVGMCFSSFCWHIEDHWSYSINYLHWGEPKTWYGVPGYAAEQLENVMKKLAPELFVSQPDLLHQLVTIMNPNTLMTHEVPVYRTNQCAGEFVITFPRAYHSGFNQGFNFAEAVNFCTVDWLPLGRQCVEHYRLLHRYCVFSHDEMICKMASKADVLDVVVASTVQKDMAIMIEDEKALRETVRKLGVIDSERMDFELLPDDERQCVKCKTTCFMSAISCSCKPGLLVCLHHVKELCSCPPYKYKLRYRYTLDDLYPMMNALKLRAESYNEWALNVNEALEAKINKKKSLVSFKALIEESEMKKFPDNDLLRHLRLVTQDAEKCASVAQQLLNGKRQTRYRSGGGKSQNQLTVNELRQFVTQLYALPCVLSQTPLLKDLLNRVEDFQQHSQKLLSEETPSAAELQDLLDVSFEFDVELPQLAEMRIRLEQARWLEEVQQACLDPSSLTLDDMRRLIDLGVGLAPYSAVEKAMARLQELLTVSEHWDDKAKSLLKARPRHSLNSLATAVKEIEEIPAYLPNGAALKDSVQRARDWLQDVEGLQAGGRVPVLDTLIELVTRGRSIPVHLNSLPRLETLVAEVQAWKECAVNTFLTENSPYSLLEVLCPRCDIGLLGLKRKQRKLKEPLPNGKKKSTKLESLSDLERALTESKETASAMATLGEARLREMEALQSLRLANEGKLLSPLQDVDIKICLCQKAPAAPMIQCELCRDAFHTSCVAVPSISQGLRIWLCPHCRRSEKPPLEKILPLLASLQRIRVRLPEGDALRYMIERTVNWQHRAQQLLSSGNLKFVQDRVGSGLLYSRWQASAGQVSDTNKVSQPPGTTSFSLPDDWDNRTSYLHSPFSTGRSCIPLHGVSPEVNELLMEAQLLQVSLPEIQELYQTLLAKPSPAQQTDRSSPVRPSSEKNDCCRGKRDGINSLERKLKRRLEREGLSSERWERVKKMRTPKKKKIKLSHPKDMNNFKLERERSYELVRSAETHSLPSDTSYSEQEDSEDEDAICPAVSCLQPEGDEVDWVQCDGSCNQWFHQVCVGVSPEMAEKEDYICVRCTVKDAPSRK
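qHTS format, multiple compound concentrations. Buffer 50 mM HEPES pH 7.5/0.01% Tween-20; 200 nM KDM5BΔAP final; 10 min compound preincubation; substrate-mix levels 12.5 µM peptide, 25 µM α-KG, 0.25 mM NAD⁺; 30 min RT; ΔRFU.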
Active calls of the source: *. The entries come from a sample that favours hits as a whole. Potency is read from the fitted curve at half-maximal effect.

How did COc1ccccc1CNC(=O)N(C)CCOc1ccccc1C do in these assays?
KDM5B inh: inactive

Results for CC1CCCN(C(=O)COc2ccccc2-c2noc(-c3ccc(Cl)cc3)n2)C1 (centres undefined) ?
KDM5B inh: inactive

What do the screens show for `CCc1nc2c(=O)n(CC(=O)NCc3ccc(SC)cc3)nc(C)c2s1`?
KDM5B inh: inactive

What do the screens show for `Cc1ccsc1CNC(=O)c1cccnc1`?
KDM5B inh: inactive

What do the screens show for `C#CCNC(=O)c1nc(-c2ccc([S+](C)(=O)[O-])cc2)c2ccccn12`?
KDM5B inh: inactive

How did Cc1ccc2oc([C@H]3CCN(Cc4c[nH]c5ccccc45)C3)nc2c1 do in these assays?
KDM5B inh: 12.6µM*

What do the screens show for `Fc1ccc(-c2nnc3ccc(NCCc4ccccc4)nn23)nc1`?
KDM5B inh: inactive

How did CN(C)C[C@@H]1CN(c2ccccn2)C[C@H]1NC(=O)c1ccc2c(c1)OCO2 do in these assays?
KDM5B inh: 28.2µM*

What do the screens show for `CN(C)C[C@@H]1CN(c2ccccn2)C[C@H]1NC(=O)NC1CCCCC1`?
KDM5B inh: 31.6µM*

Results for CC(C)N1CCN(Cc2nnc3cc(-c4nc(-c5ccccc5)no4)ccn23)CC1 ?
KDM5B inh: inactive

What do the screens show for `CC(C)n1nc(OC(C)(C)C(=O)NCc2cnccn2)c2cc(CN3CCOCC3)ccc21`?
KDM5B inh: inactive

How did O=C(COc1ccccc1)N[C@H]1CO[C@H]2[C@@H]1OC[C@@H]2Nc1nccc(-c2cccc(F)c2)n1 do in these assays?
KDM5B inh: inactive

What do the screens show for `Cc1ccc(CNC(=O)CN(C)C(=O)c2ccc3c(c2)nnn3C)cc1`?
KDM5B inh: inactive

What do the screens show for `O=C(CCc1ccccc1Cl)N1CCn2nc(Cc3ccccc3)cc2C1`?
KDM5B inh: inactive

How did COCCCNC(=S)NNC(=O)c1cc(C2CC2)nc2ccccc12 do in these assays?
KDM5B inh: inactive

How did C=CCO[C@@H]1CCN2C(=O)c3cc(-c4ccccc4F)ccc3NC(=O)[C@H]12 do in these assays?
KDM5B inh: inactive

How did CC(=O)N1C=Cc2ccccc2C1CC(=O)Nc1cccc(S(=O)(=O)N2CCOCC2)c1 (centres undefined) do in these assays?
KDM5B inh: inactive

How did Cc1cccc(C(=O)NC(Nc2cc(C)ccc2C)C(Cl)(Cl)Cl)c1 (centres undefined) do in these assays?
KDM5B inh: inactive

What do the screens show for `CC1(C(=O)NC2CCOCC2)CN(Cc2ccccc2)Cc2ccc(Nc3ccccc3)nc21` (centres undefined)?
KDM5B inh: 28.2µM*

Results for CCOC(=O)C1(Cc2ccccc2F)CCCN(C(=O)c2ccc(-n3ccnc3)cc2)C1 (centres undefined) ?
KDM5B inh: inactive

Results for COc1ccc(-c2cnc3[nH]cc(CC(=O)N4CCCC4)c3c2)cc1 ?
KDM5B inh: 35.5µM*

Results for COCCOC(=O)C1=C(C)N=C2SC=C(CC(=O)NC3CC3)N2C1c1ccccc1C (centres undefined) ?
KDM5B inh: inactive

Results for CCc1nc2c(=O)n(CC(=O)NCc3ccc(Br)cc3)nc(C)c2s1 ?
KDM5B inh: inactive

How did Cc1ccccc1C1CC(=O)NC2=C1C(=O)CC(C)(C)C2 (centres undefined) do in these assays?
KDM5B inh: inactive

How did COc1ccc(CN2CCNC(=O)C2CC(=O)NC2CCOCC2)c(F)c1 (centres undefined) do in these assays?
KDM5B inh: inactive

Results for O=C(/C=C/c1ccsc1)c1ccccc1 ?
KDM5B inh: inactive

What do the screens show for `O=C(Nc1cccc(Cl)c1)C1Sc2nnc(-c3ccccc3)n2NC12CCCCC2` (centres undefined)?
KDM5B inh: inactive

Results for C=C(C)Cn1c(SCCOCC)nc2c1c(=O)[nH]c(=O)n2C ?
KDM5B inh: inactive

Results for Cc1ccc(-c2cnoc2NC(=O)CSc2nc(-c3ccccc3)cc(=O)[nH]2)cc1 ?
KDM5B inh: inactive

What do the screens show for `CCc1ccc2oc(C(=O)NCC(c3cccs3)N3CCCCC3)cc(=O)c2c1` (centres undefined)?
KDM5B inh: inactive

Results for c1ccc(-c2csc(C34CC5CC(CC(C5)C3)C4)n2)cc1 ?
KDM5B inh: inactive

How did CC#CCn1cc2c3c(cccc31)[C@H](CC(C)C)N[C@H](C(=O)NC1CCCC1)C2 do in these assays?
KDM5B inh: inactive

How did Cc1nn(-c2ccccc2)c(C)c1CN(C)C(=O)CNC(=O)c1ccc(Cl)cc1 do in these assays?
KDM5B inh: inactive

What do the screens show for `OC1CC(c2cc(N3CCN(c4nsc5ccccc45)CC3)ncn2)C1` (centres undefined)?
KDM5B inh: 31.6µM*

How did Cc1c(Cn2ccnc2-c2cc(C#CCO)cs2)oc2ccccc12 do in these assays?
KDM5B inh: inactive

What do the screens show for `O=C(NC(Cc1ccccc1)C(=O)Nc1ccc(N2CCOCC2)cc1)c1ccco1` (centres undefined)?
KDM5B inh: inactive

Results for O=C(Cn1cccc1-c1nc(-c2ccccc2)no1)N1CCc2ccccc21 ?
KDM5B inh: inactive

What do the screens show for `COCc1nnc2n1CCC(NC(=O)C1(c3ccc(OC)cc3)CC1)CC2` (centres undefined)?
KDM5B inh: inactive

What do the screens show for `Cc1c(C(=O)N2CCC3(CCCN(C)C3=O)C2)n(C)c2ccc(F)cc12` (centres undefined)?
KDM5B inh: inactive

Results for COc1ccc(-c2cc(C(=O)NCc3cc(C)on3)c3c(c2)N(C)CCO3)cc1OC ?
KDM5B inh: 35.5µM*

Results for N#Cc1cccc(C(=O)NCc2nnc3ccc(-c4ccc(F)cc4)nn23)c1 ?
KDM5B inh: 28.2µM*

Results for CN(C)C[C@@H]1CN(c2ccccn2)C[C@H]1NC(=O)c1cccn1C ?
KDM5B inh: 22.4µM*

What do the screens show for `COc1ccc(C2Cn3cnc(-c4nc(-c5ccc6c(c5)OCO6)no4)c3CO2)cc1` (centres undefined)?
KDM5B inh: 14.1µM*

What do the screens show for `Fc1ccc(-c2noc(-c3nnn4c3COC(c3ccc(Cl)cc3)C4)n2)cc1` (centres undefined)?
KDM5B inh: inactive

What do the screens show for `N#Cc1c(NC(=O)c2ccnn2C(F)F)sc2c1CCC2`?
KDM5B inh: inactive

Results for COc1ccc(CCNC(=O)CCSc2nc(Cl)nc3nc[nH]c23)cc1 ?
KDM5B inh: inactive

How did O=C(NCc1cccs1)c1cnccn1 do in these assays?
KDM5B inh: inactive

Results for CC(C)CNc1ccc2nnc(-c3ccc(F)cn3)n2n1 ?
KDM5B inh: 31.6µM*

What do the screens show for `Cn1cc(CNC(=O)C2CCN(c3nc(-c4ccccc4)nc4c3CCC4)CC2)cn1`?
KDM5B inh: inactive

How did CC(C)c1ccc(C(=O)N2CCCC[C@H](N(C)C)C2)c(=O)n1C do in these assays?
KDM5B inh: inactive

What do the screens show for `COc1cccc(NC(=O)c2ccnc(-c3nnc4ccc(N5CCN(C)CC5)nn34)c2)c1`?
KDM5B inh: inactive

Results for Cc1cccc(NC(=O)CN(C)C(=O)Cc2ccc3ccccc3c2)c1C ?
KDM5B inh: inactive

What do the screens show for `COc1ccccc1-c1[nH]nc2ncc(CN(C)Cc3ccccc3)nc12`?
KDM5B inh: inactive

How did Cn1cnnc1-c1nn(C)c2c1CN(C(=O)c1nn(C)c3ccccc13)CC2 do in these assays?
KDM5B inh: inactive

Results for CC(=O)c1ccc(N2CCN(C(=O)c3cc4c(-c5ccc(Cl)cc5)nn(C)c4s3)CC2)cc1 ?
KDM5B inh: inactive

Results for O=C(CCc1ccccc1)N1CCC(Oc2ncccc2C(=O)N2CCCCC2)C1 (centres undefined) ?
KDM5B inh: inactive

Results for Cn1c(=O)c2[nH]c(CN3CCN(c4ccccc4F)CC3)nc2n(C)c1=O ?
KDM5B inh: inactive

Screening results from PubChem BioAssay.
